Experimental findings from PubChem BioAssay (NCI) are described below.

“And” between values parts separate entries of the source, which are not always exact repeats. Identical values can stand only once. About 83,000 compounds went through this panel and 20% of them were active in at least one assay; those are over-represented in the sample as a whole.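 Interpretation: 100, growth as untreated; towards 0, rising growth inhibition; 0, no net growth; 0 to -100, cell death. Compounds scoring below 10 were considered active.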 A number with no mark means an inactive call. The source made the active and inactive calls.

The test deals with MDA-MB-231 breast. Put plainly: NCI-60 one-dose screen, 48 h (100 = growth as untreated, 0 = no growth, -100 = all killed). Conditions: 10 µM unless noted.
As for `C[n+]1c(/C=C/c2ccc([N+](=O)[O-])cc2)ccc2ccccc21`, the growth is 115%.
The figure for `c1ccc2c(c1)Nc1cc3ccccc3cc1N2` is 33.1%; for `CCOC(=O)/C(=C\c1ccc(-c2ccccc2)cc1)C(C)=O` it is 112%; for `NC(N)=N/N=C/c1ccc([N+](=O)[O-])o1` it is 105%.
To `CCCCCCCCCCCCCCCC[N+](C)(CCO)Cc1cnc[nH]1` (configuration not stated) belongs -54.9% (active); to `COC(=O)c1nc(=S)[nH]c(C(=O)OC)c1C(=O)c1ccc2ccccc2c1`, 90.4%; to `CCC(=O)Sc1ccccc1C(=O)Nc1ccc(Cl)cc1`, 67.2%.
To `Cc1ccnc(NC(c2ccccc2)c2ccc3cccnc3c2O)c1` (configuration not stated) belongs 48.5%; to `CC1SC(=S)N(c2ccc(Cl)cc2)C1=O` (configuration not stated), 99.6% and 86.4%; to `CCN1/C(=C\c2cc[n+](CC)c3ccccc23)C=Cc2ccccc21`, 3.42% (active).
On to `Cc1ccc(C(=Nc2ccccc2)N=P(c2ccccc2)(c2ccccc2)c2ccccc2)cc1`, for which the growth was -41% (active).
To `CC(C)(C)c1ccc(O)c(C2CCCCC2)c1` belongs 106%; to `Cc1ccc(NS(=O)(=O)c2ccc(C)cc2)cc1`, 103% and 107%.
The figure for `O=C(O)C1C2CC3C(OC(=O)C31)C2Br` (configuration not stated) is 103% and 115%.
As to `C=CCOc1ccc(N=NC(C#N)C#N)cc1`, the growth is 69.7%.
For `CN(C)c1ccc(C(=C2C=CC(=[N+](C)C)C=C2)c2ccc(N(C)C)cc2)cc1` (tested in a mixture with another compound), the growth was -60.9% (active).
Turning to `O=C(/C=C\c1cc(Br)ccc1O)/C=C/c1cc(Br)ccc1O`, the growth is 0.442% (active).
In the case of `CC(C)c1ccc2nc3ccc(C(=O)NCCN4CCN(c5ccccc5)CC4)cn3c(=O)c2c1`, the growth was 59.3%.
`O=C(/C=C/C=C/c1ccccc1)c1ccco1`: the growth is 102%.
Regarding `CC1(C)CC([P+](c2ccccc2)(c2ccccc2)c2ccccc2)=NN1`, the growth is 65.4%.
As to `COC(=O)[C@@]12OC[C@]34[C@H]([C@@H](O)[C@@H]1O)[C@@]1(C)[C@H](O)C(=O)C=C(C)[C@@H]1C[C@H]3OC(=O)C(OC(C)=O)[C@@H]24` (some centres not stated), the growth was -39.5% (active).
The figure for `Cc1c2ccccc2c(C)c2c1ccc1ccccc12` is 89.8%.
To `S=C(N/N=C/c1ccccn1)Nc1ccccn1` belongs 42.4%; to `CN(C)C(=O)SC1=C(c2c(Cl)cccc2Cl)C(=O)c2ccccc21`, 80.6%; to `CCC(CC)COC(=O)c1ccc(O)c(O)c1`, 48.9%.
The figure for `CC1=CC(O)C2CC1C2(C)C` (configuration not stated) is 99.1% and 110%.
Turning to `COc1cc(/C=C(/C)C[N+](=O)[O-])ccc1O`, the growth was 89.8%.
To `NC1=CC(=O)c2ccccc2C1=O` belongs 82.1%; to `CCN(CC)CCOc1ccc(-c2nc3cc(Cl)ccc3s2)cc1`, -44.8% (active).
The figure for `CCOc1ccc(-c2nc3ccc(-c4nc5ccc(N6CCN(C)CC6)cc5[nH]4)cc3[nH]2)cc1` is -84.2% (active).
To `CNC(=O)N/N=C/c1ccc([N+](=O)[O-])o1` belongs 97.6%; to `N#CSCc1ccc(CSC#N)c(Cl)c1`, 52.5%.
